# Measured values taken from PubChem BioAssay.
# Where “and” joins values, the source holds several entries; their conditions need not be identical. Identical values can stand only once. Results filed as inconclusive are left out. Calls of active or inactive are those of the source. Cut-off read from the data, not from the text of the source, unless noted: active = nuclear beta-catenin stimulation mostly above about 4.2% (no sharp cut-off); inactive = mostly below about 10%.
# Experiments:
# [1] = Wnt pathway potentiators raising nuclear beta-catenin – imaging, WNT3A-conditioned medium, mouse C2C12, NPC library, primary screen (AID 1117326); conditions: stronger effect = higher value
# [2] = stimulators of insulin release from INS-1E, primary screen, cell-based, 5 mM glucose, NPC library (AID 1117329;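 active = compound raises insulin release from rat beta cells at 5 mM glucose, no numeric limit stated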); conditions: rat INS-1E insulin secretion, at 10 µM, stronger effect = higher value
# [3] = growth inhibition of GSK3B-pretreated HCT116 cells – cell-based, CellTiter-Glo, 0.2 to 20 µM (AID 1117336;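 active = compounds lowering colon cancer cell viability after pretreatment blocking the GSK3B kinase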); conditions: HCT116 viability after GSK3B inhibitor, at 20 µM, stronger effect = higher value
# [4] = inhibition of endothelial tube formation, primary screen, imaging, VEGF stimulated, CD31 staining, tube area, NPC library (AID 1117340;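 active = compound that reduces growth-factor-driven endothelial tube area in a mixed cell culture, no cutoff stated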); conditions: VEGF-stimulated ADSC/ECFC co-culture, at 10 µM, stronger effect = higher value
# [5] = GLP1 release stimulators, primary, NCI-H716, NPC library (AID 1117341;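 active = compound raises GLP1 secretion from the human gut endocrine cells, with no numeric limit stated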); conditions: NCI-H716 cells, at 10 µM, stronger effect = higher value
# [6] = HCT116 colon cancer cell growth inhibition, primary screen, CellTiter-Glo luminescence, NPC library (AID 1117342;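 active = compounds that lower survival of HCT116 colon cancer cells in the luminescence readout, no numeric limit stated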); conditions: at 20 µM (top of the series)
# [7] = reduced SW480 viability measured with CellTiter-Glo, NPC library, primary (AID 1117343;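 active = compounds that lower viability of the colon cancer cells in the luminescence readout, with no numeric limit stated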); conditions: CellTiter-Glo luminescence; at 20 µM (top of the series) unless noted
# [8] = NPC library primary testing for decreased DLD-1 cell viability via CellTiter-Glo (AID 1117346;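 active = compounds that lower survival of DLD-1 colon cancer cells in the luminescence readout, no cutoff given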); conditions: DLD-1 viability, CellTiter-Glo luminescence; at 20 µM (top of the series)
# [9] = test system: Aerobactin synthetase IucA (Klebsiella pneumoniae); assay: inhibition of K. pneumoniae IucA enzyme – biochemical, Tocris library, absorbance (AID 1345561; call rule not given here;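 note: 100% = enzyme without compound and 0% = no enzyme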); conditions: purified IucA enzyme assay, absorbance (OD) read-out; stronger effect = lower value;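 tested at 8 µM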
# [10] = viability loss in pontine glioma line – cell-based, SU-DIPG-XVII, MIPE5.0, CellTiter-Glo, qHTS, dose response (AID 1347060; cut-off not given, nearly all actives have AC50 up to about 26 µM); conditions: CellTiter-Glo ATP luminescence
# [11] = viability loss in pontine glioma line – cell-based, SU-DIPG-XIII, MIPE4.0, CellTiter-Glo, qHTS, dose response (AID 1347061; cut-off not given, nearly all actives have AC50 up to about 37 µM;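 note: cells exposed to compound for 48 hours before readout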); conditions: CellTiter-Glo ATP luminescence
# [12] = viability loss in pontine glioma line – cell-based, JHH-DIPG-1, MIPE4.0, CellTiter-Glo, qHTS, dose response (AID 1347062; cut-off not given, nearly all actives have AC50 up to about 27 µM); conditions: JHH-DIPG-1 viability, CellTiter-Glo ATP luminescence
# [13] = growth inhibition of DIPG cells – cell-based, MIPE5.0 library, qHTS (AID 1347068; cut-off not given, nearly all actives have IC50 up to about 30 µM); conditions: SU-DIPG-XXV viability
# [14] = viability loss with induced miR-34 in A549 – imaging, A549 dox-inducible miR-34, nuclei and caspase counts, primary screen (AID 1347080;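 active = compounds whose cell count with miR-34 switched on is under 0.7 times the count with it off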); conditions: A549 miR-34 inducible, Hoechst nuclei count, 48 h
# [15] = MELAS cybrid and Rieske KO viability enhancers – cell-based, MELAS cybrids, Rieske KO mouse fibroblasts, CellTiter-Glo, primary screen (AID 1508586;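 active = mean z-score across replicates of 1.96 or higher in either the MELAS or the Rieske mutant cell line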;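 note: z relative to plate mean and SD of compound and empty wells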); conditions: low glucose
# [16] = galactose survival enhancers in mitochondrial complex I cybrids – cell-based, galactose medium, ATP luminescence, primary screen (AID 1645843;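 active = z-score of at least 1.8 in each of two replicates, scored against plate mean and spread of sample wells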;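 note: positive z means more ATP and so rescue of galactose-driven cybrid death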); conditions: complex I mutant cybrid cells, 72 h, stronger effect = higher value
# [17] = P. berghei load reduction in hepatocytes – cell-based, HepG2, luciferase luminescence, HepG2 viability, primary screen (AID 624349; in the data active = parasite load remaining mostly below about 12%, no sharp cut-off; inactive = mostly above about 10%;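 note: 100% = mean of DMSO negative control wells on the same plate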); conditions: P. berghei liver stage in HepG2, luciferase luminescence, concentration not given here; parasite load remaining: stronger effect = lower value; viability: measured here: HepG2 viability without parasites
# [18] = EMT-state selective cytotoxicity in co-culture – imaging, PC-3E GFP, TEM4-18 mCherry, primary screen (AID 1345086;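 active = compounds killing one labelled cell type while sparing the other, by normalised counts and ratio limits, not self-fluorescent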;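 for all read-outs here: cells exposed to compound for 72 h before imaging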;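 for red/green cell ratio (normalised): normalised mesenchymal count divided by normalised epithelial count so high means epithelial killing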); conditions: PC-3E GFP / TEM4-18 mCherry co-culture, imaging cell counts, at 1 µM; for red/green cell ratio (normalised): actives lie on both sides, counts scaled to control wells, 1 = unselective
# [19] = biological target: NAD(+) hydrolase SARM1 (Homo sapiens) (UniProt Q6SZW1); assay: blocking NAD cleavage by SARM1 SAM-TIR – cell lysate, NAD-Glo luminescence (AID 1508614;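 active = compound whose remaining NAD level is above about 45 nM, limit read from the data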;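 note: higher remaining NAD means stronger inhibition of SARM1 NADase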); conditions: SAM-TIR HEK293T lysate NADase, at 1 µM, stronger effect = higher value
# Chain of NAD(+) hydrolase SARM1 (Homo sapiens) (Q6SZW1 whole entry, looked up): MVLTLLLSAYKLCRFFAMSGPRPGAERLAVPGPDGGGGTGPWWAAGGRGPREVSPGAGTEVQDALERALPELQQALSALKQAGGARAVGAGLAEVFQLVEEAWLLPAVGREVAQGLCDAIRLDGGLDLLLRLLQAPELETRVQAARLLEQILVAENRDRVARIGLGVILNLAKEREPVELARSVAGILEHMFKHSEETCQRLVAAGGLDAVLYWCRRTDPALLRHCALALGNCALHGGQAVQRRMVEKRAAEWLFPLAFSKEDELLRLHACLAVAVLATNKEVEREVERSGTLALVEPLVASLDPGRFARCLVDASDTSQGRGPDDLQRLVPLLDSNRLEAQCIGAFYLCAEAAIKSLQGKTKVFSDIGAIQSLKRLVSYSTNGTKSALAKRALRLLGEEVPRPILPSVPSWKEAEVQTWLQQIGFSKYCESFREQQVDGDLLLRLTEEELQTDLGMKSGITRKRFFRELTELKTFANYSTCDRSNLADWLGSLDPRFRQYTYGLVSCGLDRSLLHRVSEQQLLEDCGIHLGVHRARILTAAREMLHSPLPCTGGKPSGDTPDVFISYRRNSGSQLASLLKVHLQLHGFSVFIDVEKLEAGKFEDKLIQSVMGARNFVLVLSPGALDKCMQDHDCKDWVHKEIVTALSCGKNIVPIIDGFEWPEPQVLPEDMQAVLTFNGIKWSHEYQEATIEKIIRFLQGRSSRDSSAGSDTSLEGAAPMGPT
# [20] = stronger effect = lower value, cell number ratio, induced over uninduced
# [21] = measured here: relative caspase fold change +Dox/-Dox
# [22] = measured here: total cells with miR-34 induction, stronger effect = lower value
# [23] = measured here: total cells without miR-34 induction
# [24] = measured here: epithelial PC-3E GFP cell survival
# [25] = measured here: mesenchymal TEM4-18 mCherry cell survival
smiles,measurement,setting,value
CCOCC(O)COc1ccc(NC(=O)CC[S+](C)C)cc1 (stereo unspecified),nuclear beta-catenin stimulation,[1]; at 10 µM,-0.1% (inactive)
same,nuclear beta-catenin stimulation,"[1]; stimulation, at 2 µM",-0.3%
same,insulin secretion stimulation,[2],0.8% (inactive)
same,viability decrease,[3],-7.6% (inactive)
same,tube area decrease,[4],-11.2% (inactive)
same,GLP1 secretion stimulation,[5],-0.3% (inactive)
same,inhibition of viability,[6],0.1% (inactive)
same,viability decrease (inhibition),[7],-6.5% (inactive)
same,viability decrease (inhibition),[8],-3.6% (inactive)
same,remaining activity,[9],96.6% (inactive)
same,outcome,[10],inactive
same,outcome,[11],inactive
same,outcome,[12],inactive
same,outcome,[13],inactive
same,fold change,[14]; [20],0.867 (inactive) and 0.902 (inactive)
same,fold change,[14]; [21],0.938 and 2.11
same,cell count,[14]; [22],8140 and 8470
same,cell count,[14]; [23],9400 and 9390
same,z-score,"[15]; MELAS cybrid survival, CellTiter-Glo 48 h, stronger effect = higher value",-0.246 (inactive)
same,z-score,"[15]; Rieske KO mouse fibroblast survival, CellTiter-Glo 72 h",0.62
same,z-score,[16],-0.075 (inactive)
O=C(O)CN(CC(=O)O)Cc1cc2c(-c3ccccc3C(=O)O)c3cc(CN(CC(=O)O)CC(=O)O)c(=O)cc-3oc2cc1O,parasite load remaining,[17],107% (inactive)
same,viability,[17],73.2%
same,nuclear beta-catenin stimulation,[1]; at 10 µM,-1.1% (inactive)
same,nuclear beta-catenin stimulation,"[1]; stimulation, at 2 µM",-0.6%
same,insulin secretion stimulation,[2],-0.4% (inactive)
same,viability decrease,[3],38.8% (inactive)
same,tube area decrease,[4],19.9% (inactive)
same,GLP1 secretion stimulation,[5],0.8% (inactive)
same,inhibition of viability,[6],22.3% (inactive)
same,viability decrease (inhibition),[7],25.8% (inactive)
same,viability decrease (inhibition),[8],14.8% (inactive)
same,red/green cell ratio (normalised),[18],0.97 (inactive)
same,normalised cell number,[18]; [24],1.53
same,normalised cell number,[18]; [25],1.49
CC(=O)NCc1c(I)c(NC(C)=O)c(I)c(C(=O)O)c1I,parasite load remaining,[17],120% (inactive) and 34.8% (inactive)
same,viability,[17],74.1% and 92.4%
same,nuclear beta-catenin stimulation,[1]; at 10 µM,-1.4% (inactive)
same,nuclear beta-catenin stimulation,"[1]; stimulation, at 2 µM",-1.3%
same,insulin secretion stimulation,[2],-0.4% (inactive)
same,viability decrease,[3],-16.4% (inactive)
same,tube area decrease,[4],-6.1% (inactive)
same,GLP1 secretion stimulation,[5],0% (inactive)
same,inhibition of viability,[6],-14.3% (inactive)
same,viability decrease (inhibition),[7],27.5% (inactive)
same,viability decrease (inhibition),[8],-14.8% (inactive)
same,red/green cell ratio (normalised),[18],1.24 (inactive)
same,normalised cell number,[18]; [24],1.02
same,normalised cell number,[18]; [25],1.27
same,fold change,[14]; [20],0.851 (inactive)
same,fold change,[14]; [21],1.88
same,cell count,[14]; [22],10700
same,cell count,[14]; [23],12600
O=C1c2ccccc2C(=O)C1c1ccc(Br)cc1,parasite load remaining,[17],54.8% (inactive)
same,viability,[17],105%
same,nuclear beta-catenin stimulation,[1]; at 10 µM,2.7% (inactive)
same,nuclear beta-catenin stimulation,"[1]; stimulation, at 2 µM",1.3%
same,insulin secretion stimulation,[2],4.3% (inactive)
same,viability decrease,[3],52.2% (active)
same,tube area decrease,[4],31.1% (inactive)
same,GLP1 secretion stimulation,[5],-0.4% (inactive)
same,inhibition of viability,[6],61.7% (active)
same,viability decrease (inhibition),[7],67.2% (active)
same,viability decrease (inhibition),[8],26.1% (inactive)
same,red/green cell ratio (normalised),[18],0.9 (inactive)
same,normalised cell number,[18]; [24],0.94
same,normalised cell number,[18]; [25],0.85
same,fold change,[14]; [20],0.831 (inactive)
same,fold change,[14]; [21],3.92
same,cell count,[14]; [22],10800
same,cell count,[14]; [23],13100
same,remaining NAD,[19],10 nM (inactive)
CC(C)CCCC(C)N (stereo unspecified),parasite load remaining,[17],30.8% (inactive)
same,viability,[17],90%
same,nuclear beta-catenin stimulation,[1]; at 10 µM,3.1% (inactive)
same,nuclear beta-catenin stimulation,"[1]; stimulation, at 2 µM",2%
same,insulin secretion stimulation,[2],4.9% (inactive)
same,viability decrease,[3],2% (inactive)
same,tube area decrease,[4],-9.7% (inactive)
same,GLP1 secretion stimulation,[5],0% (inactive)
same,inhibition of viability,[6],-7.6% (inactive)
same,viability decrease (inhibition),[7],-47.3% (active)
same,viability decrease (inhibition),[8],-8.6% (active)
same,red/green cell ratio (normalised),[18],1.15 (inactive)
same,normalised cell number,[18]; [24],0.96
same,normalised cell number,[18]; [25],1.1
same,fold change,[14]; [20],0.884 (inactive)
same,fold change,[14]; [21],1.92
same,cell count,[14]; [22],11300
same,cell count,[14]; [23],12800
same,remaining NAD,[19],10 nM (inactive)
